Assay outcomes (PubChem BioAssay)
The sample as a whole holds a higher share of hits than the screen did.
Pf Dd2 growth = blocks in vitro growth of P. falciparum Dd2 | P. falciparum Dd2 growth, SYBR Green, 72 h | Potency, µM (titrated, usually from 28.9 µM), actives largely listed as inhibitors | actives 4.3% (n = 120,000) | AID 1347417; active = well fitted inhibition curve with a large enough effect; also: nearly all actives have a fitted effect of over 65% in size
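Readout: SYBR Green fluorescence, 485 nm excitation, 535 nm emission, after ~16 h lysis at 37C. Before that, Dd2-infected red cells (2.5% hematocrit) grew 72 h with compound, 29 uM top final concentration.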
Each line names hits and unclear results; the compound was inactive in the other large screens.

CNC(=O)[C@@H]1C[C@@H](N)CN1S(=O)(=O)c1ccc2c(c1)OCCCO2	none
COc1cc(C(=O)Nc2ccc3c(c2)N(C2CCCC2)C(=O)c2ccccc2S3)cc(OC)c1OC	Pf Dd2 growth 8.91µM
CCN1CC(c2ccccc2)CC2(CCN(C(=O)c3cnn(C)c3)CC2)C1 (configuration not stated)	none
COc1ccc(NC(=O)c2c(NC(=O)C(F)(F)F)sc3c2CCCCC3)cc1	Pf Dd2 growth 3.2µM
O=C(NCc1ccc2c(c1)CCN2C(=O)c1ccc(F)cc1)c1ccc(Br)o1	Pf Dd2 growth 11.2µM
CCN(CC)C(=O)Cn1c(=O)cc(C)c2c(C)nn(C)c21	none
CC(C)NC(=O)NCc1nnc2n1C(C(=O)NCc1cccnc1)CC2 (configuration not stated)	none
Cc1ccc(-c2nc3ccccc3n3c(-c4ccccc4)c4c(=O)n(C)c(=O)n(C)c4c23)cc1	none
CC(c1cccs1)N(C)Cc1ccc(OC(F)(F)F)cc1 (configuration not stated)	none
COc1ccc(-c2c3c(nc4sc(C(=O)Nc5ccc(Cl)cc5)c(N)c24)CC(C)(C)CC3=O)cc1	Pf Dd2 growth 0.063µM
COC(=O)CSc1nnc2n(-c3ccccc3)c(=O)c3c4c(sc3n12)COC(C(C)C)C4 (configuration not stated)	none
COc1ccc(Cn2ccc3nc(C)c(C(=O)N4CCN(c5ccccc5)CC4)cc3c2=O)cc1	none
COc1ccccc1C(=O)N(Cc1ccco1)Cc1ccccc1F	none
C[C@@H](NC(=O)C[C@@H]1c2nc(NC(=O)CC(C)(C)C)sc2C[C@@H]2[C@](C)(CO)[C@H](O)CC[C@]21C)c1ccccc1	Pf Dd2 growth 11.2µM
COCC[C@]1(O)CCN(C(=O)CN2C(=O)CNC2=O)C[C@H]1C	none
Cc1cc(CN(C)C2CCc3ccccc32)no1 (configuration not stated)	none
Cc1c(C)n(C)c2ccc(C(=O)NCCCN3CCCCC3)cc12	none
CN(C)C(=O)c1ccc(-c2ncc3c(n2)OCCN(CC2CC2)C3=O)cc1	none
CCN(CC)CCNC(=O)Nc1ccc2c(c1)N(Cc1ccccc1)C(=O)c1ccccc1S2	Pf Dd2 growth 3.98µM
COC(=O)c1cccc(NC(=O)C2CCc3sc(C(=O)N(C)C)cc3C2)c1 (configuration not stated)	none
COc1ccc(C(CNC(=O)COc2ccc(Cl)c(C)c2)N2CCOCC2)cc1 (configuration not stated)	Pf Dd2 growth 3.55µM
CCN(CC)CCNC(=O)c1ccc2c(c1)sc1nc(-c3ccc(F)cc3)cn12	Pf Dd2 growth 3.2µM
CN(CCCO)C(=O)c1cccc(CC2CCNCC2)c1	none
Fc1ccc(N2CCN(Cc3nnc(-c4ccccc4Cl)o3)CC2)cc1	none
CCOc1ccc(-c2cn3c(n2)sc2cc(C(=O)N4CCCC(C)C4)ccc23)cc1 (configuration not stated)	Pf Dd2 growth 7.1µM
Cc1cc(C)cc(NC(=O)Cn2c(N3CCCCC3)nc(C)c(C)c2=O)c1	none
COc1ccc(OCc2nnc(C(=O)N3CCC[C@@H]3c3nc4ccccc4[nH]3)n2-c2ccccc2)cc1	none
CN(C)c1ccc(CN2CCC(N3CCOCC3=O)CC2)cc1	none
CCCC(=O)N1CCC(Oc2ccc3c(cnn3CCC(=O)O)c2)CC1	none
Cc1cc2nc3n(c(=O)c2n1CC(=O)Nc1ccccc1)CCCCC3	none
CCc1ccc(C(=O)N2CCC(c3nc(-c4ccc(S(=O)(=O)N5CCCC5)cc4)no3)CC2)cc1	none
CC(C)CCNC(=O)c1cnc2n1CCN(Cc1c[nH]c3ccccc13)CC2	none
CC(C)c1noc(C2CCCN(C(=O)NC3CCCCC3)CCC(=O)NCC2)n1 (configuration not stated)	none
CCn1c(C)c(C)c2cc(C(=O)NCCCN3CCCCC3)ccc21	none
COc1ccc(NC(=O)Cn2c(=O)n(Cc3nc(C)no3)c(=O)c3cc4c(cc32)OCO4)cc1OC	none
COc1cc(-c2nc(SCC(=O)Nc3ccc(C)cc3)c(-c3ccc(F)cc3)[nH]2)cc(OC)c1OC	none
CCOC(=O)c1c(NC(=O)CS(=O)(=O)c2ccc(C)cc2)sc2c1CCCCC2	none
Cc1ccc(Cn2c(CN3CCC(C(=O)NCC(C)c4ccccc4)CC3)cc3ccccc32)cc1 (configuration not stated)	none
CNC(=O)Nc1cccn2nc(-c3ccccc3)nc12	none
COc1ccc([C@H]2C[C@@H](O)[C@@H](O)[C@@H]2NCc2cccc(C(F)(F)F)c2)cc1	Pf Dd2 growth 8.9µM
O=C(Cn1c(=O)oc2ccccc21)N1CCC2(CC1)NCCc1c2[nH]c2ccccc12	Pf Dd2 growth 8.9µM
CC(C)N1C(=O)C2(CCCCC2)C1C(=O)N1CCOCC1 (configuration not stated)	none
CCN1CCN(C(=O)C2CCc3nc(N4CCN(C(=O)C5CCC5)CC4)sc3C2)CC1 (configuration not stated)	none
